Assay results as given in PubChem BioAssay AID1159580 (chemical genetic matrix, 2015).
About 2,000 (36%) of roughly 5,500 compounds were called active. Another 18% or so got no clear call; they are omitted. Rule as the data show it: active = normalized growth mostly below about 0.91 (no sharp cut-off); inconclusive = no clear call, values can overlap the other calls; inactive = mostly above about 0.92. Some of the results follow.

Experiment: chemical genetic growth profiling, strain panel (AID 1159580);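 also: tested at 20 µM; growth read once vehicle control cultures reached saturation at 30 °C; 1 = growth at the plate median or of vehicle wells; lower values mean less growth of the strain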
Conditions: growth OD

Measured: normalized growth

O=C(OC1Cc2c(O)cc(O)cc2OC1c1cc(O)c(O)c(O)c1-c1c(C2Oc3cc(O)cc(O)c3CC2OC(=O)c2cc(O)c(O)c(O)c2)cc(O)c(O)c1O)c1cc(O)c(O)c(O)c1 (stereo not given)
inactive: S. cerevisiae deletion strains, locus YJL187C, strain SWE1 (second series), active compounds read low 1.01 | S. cerevisiae deletion strains, locus YJR043C, strain POL32, active compounds read low 1.06 | S. cerevisiae deletion strains, locus YKL009W, strain mrt4, active compounds read low 0.953 | S. cerevisiae deletion strains, locus YKL068W, active compounds read low 1 | S. cerevisiae deletion strains, locus YKL085W, strain MDH1 (second series), active compounds read low 0.991 | S. cerevisiae deletion strains, locus YKL085W, strain MDH1, active compounds read low 0.991 | S. cerevisiae deletion strains, locus YKL160W, strain elf1, active compounds read low 1 | S. cerevisiae deletion strains, locus YKL190W, strain CNB1, active compounds read low 1 | S. cerevisiae deletion strains, locus YKR001C, strain vps1, active compounds read low 0.961 | S. cerevisiae deletion strains, locus YKR026C, strain gcn3, active compounds read low 1.02 | S. cerevisiae deletion strains, locus YKR091W, strain srl3, active compounds read low 1.02 | S. cerevisiae deletion strains, locus YLL001W, strain dnm1, active compounds read low 1.02 | S. cerevisiae deletion strains, locus YLL026W, active compounds read low 1.02 | S. cerevisiae deletion strains, locus YLL041C, strain sdh2, active compounds read low 1 | S. cerevisiae deletion strains, locus YLR027C, strain aat2, active compounds read low 1.01 | S. cerevisiae deletion strains, locus YLR039C, strain RIC1, active compounds read low 1.04 | S. cerevisiae deletion strains, locus YLR058C, strain SHM2, active compounds read low 1.01 | S. cerevisiae deletion strains, locus YLR102C, strain apc9, active compounds read low 0.988 | S. cerevisiae deletion strains, locus YLR221C, strain rsa3, active compounds read low 0.995 | S. cerevisiae deletion strains, locus YLR258W, strain gsy2, active compounds read low 0.993 | S. cerevisiae deletion strains, locus YLR262C, strain YPT6, active compounds read low 0.99 | S. cerevisiae deletion strains, locus YLR268W, strain sec22, active compounds read low 0.993 | S. cerevisiae deletion strains, locus YLR320W, strain mms22, active compounds read low 0.981 | S. cerevisiae deletion strains, locus YLR330W, strain CHS5, active compounds read low 0.993 | S. cerevisiae deletion strains, locus YLR342W, strain FKS1 (second series), active compounds read low 1.1 | S. cerevisiae deletion strains, locus YLR342W, strain FKS1, active compounds read low 0.98 | S. cerevisiae deletion strains, locus YLR370C, strain arc18, active compounds read low 1.01 | S. cerevisiae deletion strains, locus YLR371W, strain rom2, active compounds read low 0.979 | S. cerevisiae deletion strains, locus YLR384C, strain iki3, active compounds read low 1 | S. cerevisiae deletion strains, locus YLR418C, strain cdc73, active compounds read low 0.931 | S. cerevisiae deletion strains, locus YML016C, strain PPZ1, active compounds read low 1.03 | S. cerevisiae deletion strains, locus YML032C, strain rad52, active compounds read low 0.99 | S. cerevisiae deletion strains, locus YML120C, strain ndi1, active compounds read low 1 | S. cerevisiae deletion strains, locus YML124C, strain tub3, active compounds read low 0.992 | S. cerevisiae deletion strains, locus YMR078C, strain ctf18, active compounds read low 0.981 | S. cerevisiae deletion strains, locus YMR125W, strain sto1, active compounds read low 1.04 | S. cerevisiae deletion strains, locus YMR129W, active compounds read low 1.02 | S. cerevisiae deletion strains, locus YMR205C, strain PFK2, active compounds read low 0.974 | S. cerevisiae deletion strains, locus YMR223W, strain ubp8, active compounds read low 0.995 | S. cerevisiae deletion strains, locus YMR307W, strain GAS1, active compounds read low 1.08 | S. cerevisiae deletion strains, locus YNL067W, strain RPL9B, active compounds read low 0.984 | S. cerevisiae deletion strains, locus YNL071W, strain lat1, active compounds read low 1.02 | S. cerevisiae deletion strains, locus YNL153C, strain GIM3, active compounds read low 1 | S. cerevisiae deletion strains, locus YNL233W, strain BNI4, active compounds read low 0.964 | S. cerevisiae deletion strains, locus YNL248C, strain rpa49, active compounds read low 1.01 | S. cerevisiae deletion strains, locus YNL250W, strain rad50, active compounds read low 0.968 | S. cerevisiae deletion strains, locus YNL271C, strain bni1, active compounds read low 0.964 | S. cerevisiae deletion strains, locus YNL298W, strain CLA4, active compounds read low 0.979 | S. cerevisiae deletion strains, locus YNL307C, strain MCK1, active compounds read low 0.979 | S. cerevisiae deletion strains, locus YNL322C, strain KRE1 (second series), active compounds read low 1.05 | S. cerevisiae deletion strains, locus YNL322C, strain KRE1, active compounds read low 0.998 | S. cerevisiae deletion strains, locus YNR049C, strain mso1, active compounds read low 1.02 | S. cerevisiae deletion strains, locus YNR052C, strain pop2, active compounds read low 0.969 | S. cerevisiae deletion strains, locus YOL006C, strain TOP1, active compounds read low 0.885 | S. cerevisiae deletion strains, locus YOL012C, strain htz1 1.2 | S. cerevisiae deletion strains, locus YOL147C, strain pex11, active compounds read low 0.987 | S. cerevisiae deletion strains, locus YOR001W, strain rrp6, active compounds read low 0.997 | S. cerevisiae deletion strains, locus YOR061W, strain CKA2, active compounds read low 1.03 | S. cerevisiae deletion strains, locus YOR069W, strain VPS5, active compounds read low 1.02 | S. cerevisiae deletion strains, locus YOR070C, strain gyp1, active compounds read low 0.975 | S. cerevisiae deletion strains, locus YOR080W, strain dia2, active compounds read low 1.02 | S. cerevisiae deletion strains, locus YOR083W, strain WHI5, active compounds read low 0.976 | S. cerevisiae deletion strains, locus YOR136W, strain idh2, active compounds read low 0.972 | S. cerevisiae deletion strains, locus YOR144C, strain elg1, active compounds read low 0.999 | S. cerevisiae deletion strains, locus YOR184W, strain ser1, active compounds read low 0.982 | S. cerevisiae deletion strains, locus YOR265W, strain rbl2, active compounds read low 0.984 | S. cerevisiae deletion strains, locus YOR270C, strain vph1, active compounds read low 0.835 | S. cerevisiae deletion strains, locus YOR290C, strain snf2, active compounds read low 0.985 | S. cerevisiae deletion strains, locus YOR316C, strain cot1, active compounds read low 1 | S. cerevisiae deletion strains, locus YPL078C, strain atp4, active compounds read low 1.01 | S. cerevisiae deletion strains, locus YPL106C, strain sse1, active compounds read low 0.893 | S. cerevisiae deletion strains, locus YPL240C, strain hsp82, active compounds read low 1.02 | S. cerevisiae deletion strains, locus YPR119W, strain clb2, active compounds read low 0.999 | S. cerevisiae deletion strains, locus YPR141C, strain kar3, active compounds read low 0.964 | S. cerevisiae deletion strains, locus YPR163C, strain tif3, active compounds read low 0.987 | S. cerevisiae deletion strains, locus YPR167C, strain met16, active compounds read low 0.986 | S. cerevisiae deletion strains, strain wtn01, active compounds read low 0.994 | S. cerevisiae strains, strain wild type, active compounds read low 1.01
active: S. cerevisiae deletion strains, locus YLR262C, strain YPT6 (second series), active compounds read low 0.766 | S. cerevisiae deletion strains, locus YLR357W, strain rsc2, active compounds read low 0.807 | S. cerevisiae deletion strains, locus YMR058W, strain fet3, active compounds read low 0.338 | S. cerevisiae deletion strains, locus YMR231W, strain pep5, active compounds read low 0.762 | S. cerevisiae deletion strains, locus YNL209W, strain ssb2, active compounds read low 0.735 | S. cerevisiae deletion strains, locus YOR106W, strain vam3, active compounds read low 0.648 | S. cerevisiae deletion strains, locus YPL051W, strain arl3, active compounds read low 0.82
